An excerpt weighted towards active compounds, which were near 11% of everything screened.
3T3 cytotox: kills NIH 3T3 cells | NIH 3T3 viability, CellTiter-Glo ATP luminescence, 48-72 h | hit rate 4.3% among 94,000 | Potency, µM (doses to about 96.7 µM), actives largely listed as inhibitors; also: nearly all actives have a fitted effect of over 55% in size
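ATP-dependent luminescence (CellTiter-Glo) served as the viability signal for NIH 3T3 cells treated with compound for 48 or 72 hr at 37 °C.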
NPR1 antag: human Npr1 receptor antagonism. AID 1347048. P16066. HEK293 hNpr1 GloSensor cGMP, ANP-stimulated luminescence. hit rate 1.6% among 76,000. Potency, µM (highest dose often 46.3 µM), usual class: inhibitors; calls by dose curve; also: nearly all actives have a fitted effect of over 60% in size
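HEK293 cells stably expressing human Npr1 and cGMP GloSensor pGS-40F, loaded 2 h with 2% GloSensor reagent, given compound 30 min at room temperature. Luminescence read before and 20 min after 0.1 nM hNppA.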
FLuc inh-1: inhibitors of firefly (Photinus pyralis) luciferase | purified P. pyralis luciferase, luminescence, biochemical | Potency, µM (doses to about 115 µM), actives largely listed as inhibitors | P08659 | hit rate 2.5% among 76,000; also: nearly all actives have a fitted effect of over 65% in size
Target sequence (P08659 whole entry, looked up): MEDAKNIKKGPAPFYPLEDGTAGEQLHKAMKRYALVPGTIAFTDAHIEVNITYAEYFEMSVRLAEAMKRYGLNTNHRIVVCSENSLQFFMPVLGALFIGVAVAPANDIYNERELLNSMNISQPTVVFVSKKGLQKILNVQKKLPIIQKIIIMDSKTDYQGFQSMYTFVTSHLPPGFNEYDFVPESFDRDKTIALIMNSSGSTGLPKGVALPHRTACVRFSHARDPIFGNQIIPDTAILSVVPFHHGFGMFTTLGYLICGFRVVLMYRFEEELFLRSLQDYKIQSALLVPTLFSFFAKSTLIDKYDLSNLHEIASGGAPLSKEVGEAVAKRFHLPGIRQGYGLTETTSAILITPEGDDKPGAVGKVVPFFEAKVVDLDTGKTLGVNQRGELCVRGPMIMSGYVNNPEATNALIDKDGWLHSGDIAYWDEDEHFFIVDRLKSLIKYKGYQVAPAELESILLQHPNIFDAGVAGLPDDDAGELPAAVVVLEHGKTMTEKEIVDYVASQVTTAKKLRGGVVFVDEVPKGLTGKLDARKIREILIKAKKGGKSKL
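FLuc 10nM, D-luciferin 10uM, ATP 10uM, Mg acetate 10mM, Tris acetate pH 7.5, Tween/BSA; cpd qHTS; enzyme added last; CCD luminescence.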
HEK cytotox: HEK 293 cell cytotoxicity; AID 1345083; Potency, µM (top dose mostly 115 µM), most hits filed as inhibitors; hit rate 6.6% among 94,000; HEK 293 viability, ATP luminescence (CellTiter-Glo), 48-72 h; also: nearly all actives have a fitted effect of over 60% in size
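qHTS cytotoxicity; HEK 293, 250 cells/well; compound pinned; 48 or 72 hr, 37 degree Celsius, 5% CO2, 95% humidity; CellTiter-Glo, 10 min RT; luminescence (ATP).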
FLuc SDR no ATP: stabilizes firefly luciferase without ATP. Purified FLuc-C-HiBiT, Nano-Glo HiBiT luminescence, no ATP. AID 1963318. shares compounds with FLuc inh-1. hit rate 7.8% among 1,300. Potency, µM (series often up to 32.7 µM), most hits filed as activators; also: nearly all actives have a fitted effect of over 55% in size
FLuc SDR ATP: stabilizes firefly luciferase with ATP present | shares compounds with FLuc inh-1 | purified FLuc-C-HiBiT + ATP, HiBiT complementation luminescence | Potency, µM (doses to about 32.7 µM), hits mostly activators | hit rate 8.7% among 1,300;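 also: signal reports ligand binding via conformational change of the enzyme rather than luciferase catalysis; nearly all actives have a fitted effect of over 55% in size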
FLuc inh-2: blocks firefly luciferase enzymatic activity | shares compounds with FLuc inh-1 | purified FLuc-C-HiBiT enzyme, luciferin luminescence | Potency, µM (series often up to 32.7 µM), most hits filed as inhibitors | hit rate 42% among 1,300; also: nearly all actives have a fitted effect of over 70% in size
A number is an active result; i = inactive; ? = inconclusive; nt = no result shown. Unless noted, calls follow the shape of the dose curve; as a rule, active = well fitted curve in the direction sought with a large enough effect; inconclusive = small, poorly fitted or top-dose-only effect, or another doubt; inactive = no such curve, though single readings can be large; an effect the other way counts as inactive or inconclusive.

SMILES	3T3 cytotox	NPR1 antag	FLuc inh-1	HEK cytotox	FLuc SDR no ATP	FLuc SDR ATP	FLuc inh-2
FC(F)(F)c1cc(-c2nc3ccccc3s2)cc(C(F)(F)F)c1	nt	nt	nt	nt	i	i	?
COc1ccc(-c2cn3nc(SCC(=O)Nc4cc(C)cc(C)c4)ccc3n2)cc1	nt	nt	nt	nt	i	i	?
Cc1ccccc1-c1noc(-c2ccc(NC(C)c3cnn(C)c3)nc2)n1 (centres undefined)	45µM	7.9µM	0.32µM	32µM	?	?	0.99µM
O=C([C@H]1CCCN1C(=O)c1ccc(C(F)(F)F)cc1)N1CCCC(c2nc3ccncc3[nH]2)C1 (some centres undefined)	i	nt	nt	i	nt	nt	nt
COc1cccc(-c2nc3cc(NC(=O)c4ccc(C)c([N+](=O)[O-])c4)ccc3s2)c1	nt	nt	nt	nt	i	i	i
O=C(c1ccccc1)N1CCC2(CC1)NC(=O)N(Cc1ccccc1)C2=O	i	i	i	i	nt	nt	nt
CCN1C(=O)CCC2(C(=O)NCCc3c[nH]c4ccccc34)CCCC=C12 (centres undefined)	i	i	?	i	nt	nt	nt
CN1CCCN(C(=O)Nc2ccc3c(c2)OCCO3)c2ccccc21	?	i	11µM	i	i	?	?
CN(C)C1CCN(c2ccc(-c3nc(CCCc4ccccc4)no3)cn2)CC1	35µM	i	5.6µM	28µM	i	i	i
Cc1ccn2c(Nc3ccc(C(C)C)cc3)c(-c3cccs3)nc2c1	nt	nt	nt	nt	i	i	?
COc1ccc(-c2noc(-c3ccc(N4CCN(C)CC4)c([N+](=O)[O-])c3)n2)cc1	nt	nt	nt	nt	i	i	?
Cc1ccc(-c2nnc(SCc3ccccc3)o2)cc1	nt	nt	nt	nt	i	i	?
C#CCn1c(/C=C/c2ccc(Cl)cc2)nc2ccccc21	nt	nt	nt	nt	3.9µM	?	0.62µM
Cn1ncc2c(C(=O)N3CCN(c4ncccn4)CC3)cc(-c3ccccc3C(F)(F)F)nc21	i	nt	nt	?	nt	nt	nt
COc1cccc(-c2ccc(CN3C4CCC3CN(C(C)C)C4)cc2)c1	i	nt	nt	i	nt	nt	nt
Cc1ccc(N2CCN(C(=O)c3noc(-c4ccc5c(c4)OCO5)n3)CC2)c(C)c1	?	i	i	?	nt	nt	nt
Cc1ccc(NC(=O)Nc2ccc(C)n(CC(=O)NCC(C)C)c2=O)cc1	?	i	0.89µM	?	3.9µM	?	1.1µM
CCS(=O)(=O)c1cccc(C(=O)Nc2ccc(-c3nc4ccccc4s3)c(O)c2)c1	nt	nt	nt	nt	i	i	?
C[C@H](C(=O)NCCN1CCOCC1)C1CC[C@@]2(C)Cc3sc(-c4ccccc4)nc3[C@@H](C)[C@@H]2[C@H]1O (some centres undefined)	?	?	11µM	?	2.2µM	?	0.99µM
Cc1ccc(-c2cc3c(=O)n(CCNC(=O)c4cccc(C#N)c4)ccn3n2)c(C)c1	35µM	?	2µM	45µM	?	?	3.1µM
Cc1cccn2c(=O)c(C(=O)NCCc3ccccc3)cnc12	nt	nt	nt	nt	?	?	7µM
COc1ccc(NC(=O)C(C)(C)Oc2nn(CC3CC3)c3ccc(CN4CCCC4)cc23)cc1	?	i	i	?	nt	nt	nt
Cc1ccc(-c2noc([C@@H]3Cc4nc[nH]c4CN3C(=O)NC3CCCCC3)n2)cc1	?	i	i	i	nt	nt	nt
COc1ccc(NC(=O)Nc2ccc(C)n(CC(=O)N3CCCC(C)C3)c2=O)cc1 (centres undefined)	i	i	7.1µM	i	?	?	7.9µM
Cn1ncc2c(C(=O)NCC3CCCCC3)cc(C(C)(C)C)nc21	i	nt	nt	i	nt	nt	nt
SMILES	3T3 cytotox	NPR1 antag	FLuc inh-1	HEK cytotox	FLuc SDR no ATP	FLuc SDR ATP	FLuc inh-2
CNC(=O)[C@@H]1[C@H]2CN(Cc3ccccn3)CCN2C[C@H]1c1ccccc1	i	nt	nt	?	nt	nt	nt
CCOc1ccccc1C(=O)Nc1nc2c(s1)CC(C)CC2 (centres undefined)	nt	nt	nt	nt	i	i	4.4µM
COc1cccc(-c2cc(C(=O)N3CCN(C)CC3)c3cnn(C)c3n2)c1	i	nt	nt	i	nt	nt	nt
CCCS(=O)(=O)N1CCC2(CC1)CCC(O)(CN1CCCC1)CC2	i	nt	nt	?	nt	nt	nt
CCn1c(C2CCCN(C(=O)Nc3ccc4c(c3)OCCO4)C2)nn(C)c1=O (centres undefined)	i	i	6.3µM	i	i	i	?
Cn1ncc2c(C(=O)Nc3cccnc3)cc(-c3cccc(C(F)(F)F)c3)nc21	i	nt	nt	i	nt	nt	nt
COCC(=O)N1CCCC(C(=O)N2CCC(c3ccccc3)CC2)C1 (centres undefined)	i	nt	nt	i	nt	nt	nt
COc1ccc(C)cc1NC(=O)C1CCN(C(=O)c2ncn3c2COC(c2ccc(F)cc2)C3)CC1 (centres undefined)	i	i	7.1µM	i	i	?	?
O=C(c1[nH]ncc1Cl)N1CCOC(Cc2cccc(C(F)(F)F)c2)C1 (centres undefined)	i	i	12.6µM	?	i	i	i
Cc1ccc(C(=O)Nc2ccc(-c3nc4ccccc4s3)c(O)c2)c(C)c1	nt	nt	nt	nt	i	i	i
COc1cccc(-c2noc(Nc3ccc(OC)c(OC)c3)n2)c1	?	?	2µM	?	?	i	3.9µM
Cc1ccc(NC(=O)Nc2ccc(C)n(CC(=O)NC(C)c3cccnc3)c2=O)cc1 (centres undefined)	i	i	1.1µM	?	7µM	?	1.6µM
CC1CCCCN1c1ncnc2c1cnn2-c1ccccc1 (centres undefined)	nt	nt	nt	nt	11.1µM	?	1.11µM
COc1ccc(Nc2cc3c(cn2)NCCN(Cc2ccccc2)C3)cn1	?	i	i	?	nt	nt	nt
COCCN1CCNc2cc(Nc3cccc(OC)c3)ncc2C1	?	i	7.08µM	?	i	i	?
CCOc1cccc(-c2nc(C3CCOC3)no2)c1 (centres undefined)	i	i	12.6µM	i	i	i	i
CCCOc1cccc(C(=O)Nc2ccc(-c3nc4ccccc4s3)c(Cl)c2)c1	nt	nt	nt	nt	i	i	?
CCOc1ccc2nc(NC(=O)c3ccccc3)sc2c1	nt	nt	nt	nt	?	?	0.88µM
O=C(NC1CCN(c2cc(-c3cccs3)[nH]n2)C1)c1ccccn1 (centres undefined)	i	i	i	?	nt	nt	nt
O=C(O)c1ccc(-c2nnc3ccc(NC(=O)C4CCC4)cn23)cc1	i	i	10µM	i	?	?	?
CCOC(=O)C(C)Oc1cccn2c(=O)c(-c3cc(C)n(-c4ccc(Cl)cc4)n3)c(C)nc12 (centres undefined)	i	i	i	?	nt	nt	nt
O=C(Nc1cccc(F)c1)c1cnc2c(c1)N(C(=O)CCc1ccccc1)CCC2	i	i	i	?	nt	nt	nt

From PubChem
